Results on 104 compounds are retold here after ChEMBL document CHEMBL4513216, “Probing the Open Global Health Chemical Diversity Library for Multistage-Active Starting Points for Next-Generation Antimalarials” (ACS Infect Dis, 2020).

About 8,600 (12%) of roughly 69,000 compounds showed an effect of 50% or more. The sample holds strong results, similar compounds and a random draw of the others, so the mix is not that of the screen.

This test has as its system Plasmodium berghei. Put plainly: Screen against P. berghei liver stage (PbLuc), transformed with Luciferase, at 10uM. The class given is functional, HepG2. To be noted: tested at 10 uM.
`CN(Cc1ccsc1)C(=O)Nc1ccc(S(C)(=O)=O)cc1`: the INHIBITION worked out at 31.8%. Regarding `CN(c1ccc(CNc2ccc(Cl)cn2)cc1)S(C)(=O)=O`, the INHIBITION was -95.7%. For `CCc1cc(N2CCC(N3CCSCC3)CC2)n2nccc2n1` the value was 35%; for `COc1ccc(CN(CCC#N)CCN2CCOCC2)cc1OC`, 43.4%; for `O=C1NC2(CCN(Cc3cccnc3)CC2)CC1c1cccnc1` (centres undefined), -12.1%. In the case of `COc1ncc(-c2cc(NCCN(C)C)nc3[nH]ccc23)c(OC)n1`, the INHIBITION was found to be 49%. For `CCS(=O)(=O)CC(=O)NC1CCc2nccn2C1` (centres undefined) the value was 36.3%; for `Cn1ncc(N2CCC(CNC(=O)[C@@H](N)c3ccccc3)CC2)cc1=O`, -12.4%; for `CC(CN1CCCC1=O)NC(=O)c1ccc(-c2ccco2)[nH]c1=O` (centres undefined), 16.6%.

As for `Cn1cccc1C(=O)N1CCCCC1c1[nH]ncc1S(C)(=O)=O` (centres undefined), the INHIBITION is recorded as 4.08%. Consider `O=C1[C@H]2CN(Cc3cccs3)C[C@H]2CN1CCN1CCCC1`, for which the INHIBITION was 9.97%. As to `O=C(Cn1cc(-c2ccccc2)cn1)NC(C1CC1)C1CC1`, the INHIBITION is listed as 34.7%. As for `Cc1nn(C(C)C)c(C)c1CN1CCN(C2CCCCC2)C(=O)C1`, the INHIBITION turned out to be 5.1%.

`Cc1cc(C)n(CCN2CCC(N(C)Cc3nnc(C)n3C)C2)n1` (centres undefined): the INHIBITION was 54.6%. With `CC(CS(C)(=O)=O)N(C(=O)CCc1cccc(F)c1)C1CC1` (centres undefined), the INHIBITION is -35%.

As for `Cc1cc(CNC(=O)N(Cc2ccc(F)cc2F)C2CC2)no1`, the INHIBITION is on record as 44.1%. As to `COc1ccc(Cc2noc(-c3ccc(NC(C)CO)nc3)n2)cc1` (centres undefined), the INHIBITION turned out to be 52.2%. Regarding `COc1ccccc1CN(Cc1cccnc1)CC1CCCO1` (centres undefined), the INHIBITION came to 42.6%.

On to `CCNc1ccnc(N2Cc3cnn(Cc4ccc(F)cc4)c3C2)n1`, for which the INHIBITION was determined as 78.4%.

Regarding `O=C(NC1CCCC1)C1CCN(c2cc(-n3ccnc3)ncn2)CC1`, the INHIBITION is reported as 48%. Turning to `CN(C)S(=O)(=O)N1CCCC(c2cccc(Cc3ccccc3)n2)C1` (centres undefined), the INHIBITION is 84%. Take `Cn1ccc(C(=O)N2CCC3(CCN3c3ncccn3)C2)n1` (centres undefined): the INHIBITION stood at 22.6%. For `Cc1csc(CN2CC[C@H]3C[C@@H](c4nc(C)no4)O[C@@H]3C2)n1` the value was -11.6%; for `Cc1cnc(C2(C)CCN(Cc3csc(C)n3)CC2)s1`, 6.32%; for `CC(C)N1CCc2[nH]nc(C(=O)N3CCN(C)CC3)c2C1`, 1.34%. For `c1cnc2[nH]c(C3CCCNC3)c(CN3CCCOCC3)c2c1` (centres undefined), the INHIBITION is -15.3%. For `Cc1cc(C)c(CNC(=O)c2ccc3c(c2)CCC3)c(=O)[nH]1` the value was 50.3%; for `COc1ccc(CN2CCCCCC2c2cccs2)c(O)c1` (centres undefined), 4.35%; for `CC(C)c1noc(CN2CCC(c3ccnn3CCO)CC2)n1`, -24.2%. As to `CC(=O)N1CCc2[nH]cnc2C1C1=CCCN(CCn2cccc2)C1` (centres undefined), the INHIBITION is on record as 12.8%. Regarding `Cn1cncc1CN1CCC2(CCCN2c2ncccn2)CC1`, the INHIBITION was 16.9%.

`COc1ccc(CN(C)[C@@H]2CN(C(=O)c3cccn3C)C[C@H]2O)cc1`: the INHIBITION is 32.8%. In the case of `CN1CCN(Cc2cccnc2)C2(CCN(c3ncc(F)cn3)C2)C1=O` (centres undefined), the INHIBITION turned out to be -8.19%. For `COc1c(C)cnc(CSc2nnc(NC3CC3)s2)c1C`, the INHIBITION is reported as 57.7%.

In the case of `Cc1cc(S(=O)(=O)N2CCCc3cc(Cl)ccc32)sc1C(=O)O`, the INHIBITION is reported as -12.5%.

On to `Cc1ccc(NC2CCN(C(=O)c3ccco3)CC2)nn1`, for which the INHIBITION is reported as -17%.

Turning to `Cc1ccccc1C1(C(=O)N2CCCC(n3cncn3)C2)CC1` (centres undefined), the INHIBITION is 27.8%. For `Cc1nc(CNC(=O)NC2CCN(c3cccc(Cl)c3)C2)no1` (centres undefined), the INHIBITION came out at 56.3%.

For `CN(Cc1nnc(C2CC2)o1)C1CCN(CCc2cccs2)C1` (centres undefined), the INHIBITION came out at 56.7%.

With `CCC(CNS(=O)(=O)c1cccc(C(=O)OC)c1)N1CCCC1` (centres undefined), the INHIBITION is recorded as -39.2%. Regarding `O=C(C1CCOCC1)N1C[C@H]2CCC[C@@]2(COc2ccccn2)C1`, the INHIBITION is recorded as 13.6%.

Consider `CCOc1ccccc1-n1c(C2CCC2)n[nH]c1=O`, for which the INHIBITION turned out to be -27.5%. For the compound `COCCNC(=O)C1CN(Cc2ccncc2)Cc2ccnn2C1` (centres undefined), the INHIBITION worked out at 89.3%.

In the case of `COCc1ncc(CN2CCC(Oc3ccccc3C)CC2)cn1`, the INHIBITION amounted to 26.8%. Take `CC(C)(C)c1cc(NC(=O)CN2CCn3c(nnc3C3CC3)C2)on1`: the INHIBITION turned out to be -3.8%. For the compound `COc1cccc2c1OCC(CNC(=O)CSc1ccccn1)C2` (centres undefined), the INHIBITION is -52.3%.

Regarding `CCn1ccnc1CN1CCN(Cc2ccc(C)o2)[C@@H]2CS(=O)(=O)C[C@@H]21`, the INHIBITION came to 16.7%.

With `CN1CCN2CCN(Cc3cc(=O)n4c5c(cccc35)CCC4)CC2C1` (centres undefined), the INHIBITION is 13%. As to `N#Cc1cccc(N2CC3(CCN(C(=O)c4ccncc4)C3)CC2=O)c1` (centres undefined), the INHIBITION is recorded as 21.5%. On to `COc1ccc(Oc2nccnc2C2CCN(C(C)=O)CC2)cc1`, for which the INHIBITION is 58.1%.

Regarding `COC(=O)c1cccc(C(=O)N2CCN(c3ccc(Cl)cc3)CC2)n1`, the INHIBITION was -18.3%.

With `CCCc1nc(CN2CCOC(Cn3cccn3)C2)no1` (centres undefined), the INHIBITION is reported as -43.5%. On to `CC(=O)Nc1ccc2nc(CN(C)Cc3snnc3C)ccc2c1`, for which the INHIBITION worked out at 11.4%. For `CC(Cn1cncc1-c1cnn(C2CCCCC2)c1)N1CCCCC1` (centres undefined), the INHIBITION is on record as -1.9%. For the compound `FC(F)(F)c1ccc(CNC[C@H]2COCc3nc4cccnc4n32)cc1`, the INHIBITION was 39.3%. Turning to `CC(C)c1nnc2n1CCN(Cc1csc(CC(=O)N(C)C)n1)C2`, the INHIBITION is 52%.

As to `Cn1cc(NC(=O)CNC(=O)N2CCN(c3ccc(F)cc3)CC2)cn1`, the INHIBITION is 9.55%. For the compound `Cc1n[nH]c2c1C(c1cnn(C)c1)SCC(=O)N2` (centres undefined), the INHIBITION amounted to -2.37%. On to `Cc1nc(N2CCCC2)nc2c1CCN(C(=O)NC1CCCC1)CC2`, for which the INHIBITION is -6.23%.

For `CSc1ncccc1C(=O)N1C[C@@H]2CC[C@H]1CN(CC(=O)N(C)C)C2`, the INHIBITION was 22.8%. Regarding `CC1CCc2nn(CCNC(=O)C3CCCC3)c(=O)cc2C1` (centres undefined), the INHIBITION is given as -28.1%. With `CCN(CC)C(CNCc1ccc(OC)c(F)c1)c1ccco1` (centres undefined), the INHIBITION is -75%. As to `CCNC(=O)CN(CC)C(=O)c1cc(-c2cccc(Cl)c2)no1`, the INHIBITION was 21.5%.

For `COC(=O)C(NC(=O)CCc1ccco1)c1cc(F)ccc1F` (centres undefined), the INHIBITION is recorded as -4.16%. Consider `COc1c(C)cnc(CN2CCCCC2Cn2nc(C)nc2C)c1C` (centres undefined), for which the INHIBITION is on record as 6.14%. Consider `O=C1CCCN1CC1CN(CC2CCOCC2)Cc2nccn2C1` (centres undefined), for which the INHIBITION turned out to be 57.4%. In the case of `N#CC1(NC(=O)c2ccc(F)c(Br)c2)CCSC1` (centres undefined), the INHIBITION stood at 51.8%.

Regarding `Cc1nc(C2CCCN(C(=O)c3cnn(C4CCCCC4)c3)C2)no1` (centres undefined), the INHIBITION is given as -25.9%.

With `O=C(NCCNC1CCN(c2nccs2)CC1)c1cccs1`, the INHIBITION stood at 55.1%. Take `CCN(C(=O)CN1CCCC1c1c(C)nn(C)c1OC)C1CC1` (centres undefined): the INHIBITION is -23.3%. On to `O=C(CCc1cc(Cl)no1)N1CCC(c2cc3ncccc3cn2)CC1`, for which the INHIBITION was 23.2%. As to `CC(=O)N1C[C@H]2CC[C@@H](C1)N(C(=O)CCc1n[nH]c3c1CCCC3)C2`, the INHIBITION is on record as 48.5%.

`C[C@H]1C(=O)NC[C@H]2CN(CCc3ccccc3)C[C@H]21`: the INHIBITION is on record as -23.3%. In the case of `CCC(CO)N(C/C(C)=C/c1ccco1)Cc1ccsc1` (centres undefined), the INHIBITION was 42.3%. As for `CC(=O)N(Cc1ncc(C)o1)C1CCN(Cc2cccnc2)C1` (centres undefined), the INHIBITION is 31.9%.

With `CNC(=O)[C@@H](c1ccccc1F)N1CCC[C@H]1C(=O)NC1CCOCC1`, the INHIBITION was found to be -27.5%.

On to `Cc1nn(C)c(C)c1C1CCCN1C(=O)CCCc1ccccn1` (centres undefined), for which the INHIBITION is 23.4%. For `O=S(=O)(c1cccnc1)N1C[C@@H]2COC[C@]2(CN2CCOCC2)C1` the value was 55.5%. In the case of `COc1ccc(OC)c(C(O)CN2CCN(C3CCCC3)CC2)c1` (centres undefined), the INHIBITION is reported as -113%. In the case of `CCn1ccnc1CN1CCN(CCOc2ccccc2C#N)CC1`, the INHIBITION is given as 14.1%. For `COC(=O)c1cc2n(n1)CCN(C(=O)c1csc(CN(C)C)n1)C2` the value was -4.96%.

With `Cc1cnc(N2CCCC(c3ccccc3)C2)nc1-c1ncnn1C` (centres undefined), the INHIBITION was determined as 39.3%. Regarding `CC(C)N1CCOC(CC(=O)N2CCCN(Cc3cccs3)CC2)C1` (centres undefined), the INHIBITION is given as 28.5%. On to `Cc1ccc(C2=CCN(C(=O)C3CCN(C)C(=O)C3)CC2)cc1` (centres undefined), for which the INHIBITION worked out at -14.7%. In the case of `Cc1ccc(C(=O)N2C[C@H]3CCC[C@@]3(COc3ccccn3)C2)nc1`, the INHIBITION is given as -10.2%. `COc1ccc2c(c1)CCCN2C(=O)c1cccc(N(C)C)c1`: the INHIBITION stood at 87.9%.

Regarding `Cc1nc(C)n(C2CCCN(C(=O)c3cc(C4CC4)on3)C2)n1` (centres undefined), the INHIBITION was found to be 29.2%. Consider `Cc1nc2c(c(NC3CC3)n1)CCN(C(=O)C1(C#N)CC1)CC2`, for which the INHIBITION turned out to be 68.4%. Turning to `O=C(c1ccc(O)nc1)N1CCC(Nc2cccnn2)CC1`, the INHIBITION is recorded as 29.4%. As for `CCc1cc(N2CCC(N[C@@H]3CS(=O)(=O)C[C@H]3O)CC2)nc(N(C)C)n1`, the INHIBITION is 35.3%. On to `COc1ccc2nc(C3CC3)cc(C(=O)NCC(=O)N(C)C)c2c1`, for which the INHIBITION is listed as 13.9%. Take `COc1cccc(C2CC(=O)Nc3nc(N4CCOCC4)sc32)c1OC` (centres undefined): the INHIBITION was found to be 13.4%. Turning to `CN(Cc1ccccc1C(F)(F)F)C(C(N)=O)c1ccccc1` (centres undefined), the INHIBITION came to 36.3%. As to `Cc1cncc(C2CCCN2CC(N)=O)n1` (centres undefined), the INHIBITION is recorded as 35%. For `NC(=O)c1ccc(C2CCCNC2)nc1` (centres undefined) the value was 26.8%; for `O=C(NCc1ccc(C(=O)N2CCCC2)cc1)c1cn2c(n1)CNCC2`, 16.1%. Consider `Clc1ccc2[nH]c3c(c2c1)CCCC3c1nn[nH]n1` (centres undefined), for which the INHIBITION worked out at 30.2%. For the compound `CCOc1cc(CN(C)CCC#N)ccc1OC(F)F`, the INHIBITION stood at 64.1%. The figure for `COc1ccccc1C1CNC(=O)c2nc(-c3cnn(C)c3)[nH]c2C1` (centres undefined) is -36.5%; for `CS(=O)(=O)c1ccc(CN2C[C@@H]3CC[C@H]2CN(c2ncccn2)C3)cc1` it is 74.1%; for `CN(C(=O)c1ccccn1)c1nnc(C2CCOC2)s1` (centres undefined) it is -13.745%.

Consider `Cc1nn(C)c(C)c1C1CCCN1C(=O)CCCNc1ncccn1` (centres undefined), for which the INHIBITION is -16%.

As to `NCC1(c2cccc(C(F)(F)F)c2)CCOCC1`, the INHIBITION is 8.47%. The figure for `Cc1cc(C)c2nc(CNCCNS(C)(=O)=O)cc(O)c2c1` is 43.9%.
